According to PubChem BioAssay AID1851 (National Center for Advancing Translational Sciences (NCATS), 2009):
“And” between values parts separate entries of the source, which are not always exact repeats. Equal entries are not always repeated. Hit rate of the full screen: of about 16,000 compounds, about 5,700 (36%) were called active. About 24% were inconclusive and are not listed. The call rests on the fitted dose curve; in most records, active means well fitted curve in the direction sought with a large enough effect; inconclusive means small, poorly fitted or top-dose-only effect, or effect the other way; inactive means no such curve, though single readings can be large or run the other way. Some of the results follow. Some compounds were tested as several samples or in several runs, with calls that do not always agree.

Target: Cytochrome P450 1A2 (Homo sapiens) (UniProt P05177)
Sequence (P05177 whole entry, looked up): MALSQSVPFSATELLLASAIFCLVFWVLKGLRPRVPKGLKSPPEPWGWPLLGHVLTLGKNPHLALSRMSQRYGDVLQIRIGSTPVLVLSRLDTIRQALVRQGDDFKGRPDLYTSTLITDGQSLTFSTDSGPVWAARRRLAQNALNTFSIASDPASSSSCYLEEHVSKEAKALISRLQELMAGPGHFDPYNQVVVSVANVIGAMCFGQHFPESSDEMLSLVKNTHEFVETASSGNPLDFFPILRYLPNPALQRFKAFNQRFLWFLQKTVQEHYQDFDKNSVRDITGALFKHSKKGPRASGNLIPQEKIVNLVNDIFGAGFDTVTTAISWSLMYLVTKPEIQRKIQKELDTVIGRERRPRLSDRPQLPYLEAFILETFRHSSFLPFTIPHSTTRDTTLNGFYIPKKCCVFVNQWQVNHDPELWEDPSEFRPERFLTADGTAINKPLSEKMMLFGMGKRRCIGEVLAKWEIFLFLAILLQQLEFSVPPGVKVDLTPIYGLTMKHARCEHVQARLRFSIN
Experiment: Cytochrome panel assay with activity outcomes
Details: recombinant CYP, pro-luciferin dealkylation, luminescence, p450-cyp1a2; series mostly up to 57.1 µM
On the % scale 0 is the no-effect control and ±100 the full control effect.

AC50, active:
Cc1cccc(OCCCC(=O)Nc2ccccc2C(F)(F)F)c1 11.2 µM, CN(C)CC/C=C1\c2ccccc2Sc2ccc(Cl)cc21 1.58 µM, N#Cc1c(-n2ccnc2)cccc1-n1ccnc1 2.51 µM, COc1ccccc1-c1cncnc1NCCc1cnc[nH]1 1.26 µM, N#Cc1cccc(-c2nccc(NCc3cccs3)n2)c1 0.251 µM, O=C(CSc1nc2ccccc2s1)NNC(=S)Nc1ccc(Br)cc1 5.01 µM, CS(=O)(=O)Nc1cccc(-c2cncnc2NCc2cccs2)c1 15.8 µM, Nc1nc(-c2cccs2)cs1 7.08 µM, COc1cccc(-c2nccc(NCc3cccnc3)n2)c1 0.158 µM, FC(F)(F)c1ccc(N2CCN(c3cc(-c4ccccc4)nc4ncnn34)CC2)nc1 10 µM, Cc1cc([N+](=O)[O-])ccc1NCc1ccccc1 2.82 µM, Cc1ccc(OCC(=O)NC2=NCCS2)cc1 8.91 µM, O=C(NCC1CCCO1)c1cc(-c2ccc(Cl)cc2Cl)on1 (stereo unspecified) 2.51 µM, CN(C)Cc1ccccc1-c1cc(-n2ccnc2)ncn1 5.01 µM, COCCNc1cc(-c2c(C)noc2C)ncn1 10 µM, Cc1noc(C)c1-c1nc(Nc2ccccc2)c2ccccc2n1 0.251 µM, O=c1onc2cnc3ccccc3n12 2.51 µM, O=[N+]([O-])c1cc2c(cc1C=Nc1ccccc1)OCO2 2.82 µM, Cc1ccc2[nH]c3c(c2c1)CN(C(=O)CN1c2ccc(F)cc2CCC1C)CC3 (stereo unspecified) 5.62 µM, O=C(O)c1nc(-c2ccccc2)[nH]c1C(=O)O 1 µM, O=C(Nc1cccc2ccccc12)/C(=C/c1ccc([N+](=O)[O-])cc1)NC(=O)c1ccccc1 3.16 µM, CCNc1ncc2nc(C)c(=O)n(Cc3cccs3)c2n1 2 µM, O=C(N/N=C\c1ccc(Sc2ccccn2)o1)c1cccc(Br)c1 15.8 µM, COc1ccccc1-c1cncnc1NCc1cccnc1 6.31 µM, Cc1cnc(CNc2ncncc2-c2ccccc2C)cn1 25.1 µM, COc1ccc(CNn2c(C)nc3ccccc3c2=O)cc1 12.6 µM, CCCCSCc1nc2nc(Cl)c(Cl)nc2[nH]1 3.16 µM, O=S(Cc1cc(Oc2ccccc2)nc(-c2ccccc2)n1)c1ccccc1 (stereo unspecified) 2.82 µM, NC(N)=NN=Cc1c(Cl)cccc1Cl 7.94 µM and 3.98 µM, Cc1nc2c(C(=O)NCc3ccc4c(c3)OCO4)c[nH]n2c(=O)c1Cc1ccccc1F 12.6 µM, C/C(=N\NC(=O)c1ccc(Cl)cc1)c1cccc(NC(=O)C(C)C)c1 3.55 µM, CC(CCc1ccccc1)NS(=O)(=O)c1ccccc1 (stereo unspecified) 14.1 µM, CCOC(=O)Nc1ccc(C(=O)Oc2ccccc2)c(O)c1 3.16 µM, CN(C)c1ccc(-c2nc(-n3ccnc3)c3ccccc3n2)cc1 0.316 µM, CCN(CC)c1ccc2c(Cl)cc(=O)oc2c1 0.891 µM, CCCc1cc(=O)oc2c(CN3CCOCC3)c(O)ccc12 14.1 µM, COc1ccccc1-c1nc(Nc2ccncc2)c2ccccc2n1 0.316 µM, O=c1c(-c2ccc(F)cc2)nc2cnc(N3CCOCC3)nc2n1C[C@H]1CCCO1 1.58 µM, O=c1c(-c2cccs2)nc2cncnc2n1C1CC1 2.51 µM, COC(=O)c1cnn(C(=O)c2cc(OC)ccc2Br)c1N 28.2 µM, O=C(c1ccccc1)c1ccc2nc(-c3ccc(NC(=O)c4ccccc4Br)cc3)[nH]c2c1 8.91 µM, Cc1ccccc1NC(=O)C(C)c1cccc(C(=O)c2ccccc2)c1 (stereo unspecified) 11.2 µM, CCOC(=O)NNc1nncc2ccccc12 5.01 µM, COc1ccc(-c2noc(N(C)CC(=O)Nc3cccc(C(F)(F)F)c3)n2)cc1 5.01 µM, Cc1noc(C)c1-c1cc(NCc2cccnc2)ncn1 1 µM, Clc1ccc(C(c2nnnn2C2CCCC2)N2CCN(Cc3ccncc3)CC2)cc1 (stereo unspecified) 10 µM, O=C(O)c1ccccc1Nc1cccc(OCc2ccc3ccccc3n2)c1 1 µM, CCSc1ncc(/C=N/Nc2ccc(F)cc2)n1C 2.82 µM

AC50, inactive:
N=C(N)c1ccccc1, Cc1ccc(C(=O)N/C(=C\c2ccc([N+](=O)[O-])cc2)C(=O)NCCc2ccccc2)cc1, Nc1ccc(C(=O)NCC(=O)O)cc1, O=C(Nc1ccc(S(=O)(=O)N2CCCCC2)cc1)c1ccc(CN2CCc3ccccc3C2)cc1, Nc1cc(=O)[nH]c(N)n1, N#Cc1ccc(C(c2nnnn2C2CCCC2)N2CCC(Cc3ccccc3)CC2)cc1 (stereo unspecified), CCCC[C@H]1C[C@@H]1[C@@H]1N(P(=O)(c2ccccc2)c2ccccc2)C[C@@](O)(c2ccccc2)CC12CC2, C[C@@]12CC3CC(N)(C1)C[C@@](C)(C3)C2, COc1cccc(Cn2c(=O)c(-c3cccc(C#N)c3)nc3cnc(N4CCN(C)CC4)nc32)c1, COC(=O)N1CCC2(CC1)CCN(c1ccccn1)CC2, COc1cc(NC(=O)c2ccc(COCC(F)(F)F)cc2)cc(OC)c1OC, COC(=O)c1[nH]c(C)c(/C(O)=C2\C(=O)C(=O)N(CCN(C)C)C2c2cccs2)c1C (stereo unspecified), COC(=O)C1=C(C)NC(=O)NC1c1ccsc1 (stereo unspecified), O=C(c1csnn1)N1CCC2(CC1)CN(c1ccncc1)C2, COCC(=O)N1CCC2(CC1)CCN(c1ccccn1)CC2, CC(=O)c1cn(CCCCCCCCCCn2cc(C(C)=O)c(=O)[nH]c2=O)c(=O)[nH]c1=O, CC(=O)Nc1ccc(Sc2ncccc2C(=O)Nc2ccc(F)cc2)cn1, COc1cc(OC)c(C(=O)CCCCN2CCC3(CC2)NC(=O)NC3=O)cc1NS(=O)(=O)c1ccc(C(F)(F)F)cc1, CCCC(=O)Nc1nc2n(n1)C(c1ccccc1)CC(=O)N2 (stereo unspecified), CCN1C(=O)C(CC(=O)Nc2ccc(OC)cc2)N(Cc2cccnc2)C1=S (stereo unspecified), NC(=NCCC[C@H](N)C(=O)O)NO, COc1ccc(C(C(=O)NCc2ccccc2)N(Cc2cccs2)C(=O)c2cnccn2)cc1 (stereo unspecified), CCCC(=O)NNC(=O)Nc1ccccc1, O=C(O)C1CCN(c2ncccn2)CC1, Cc1ccccc1Cn1cnc2c(cnn2C(C)(C)C)c1=O, CCOC(=O)N1CCN(C(=O)c2cnc3n(c2=O)CCS3)CC1, C[C@@H]1CCN=C(N)S1, COC(=O)[C@@]1(Cc2ccccc2)[C@@H]2C(=CC(=O)[C@H]2CC(=O)C(=O)N(C)C)CN1C(=O)c1ccccc1, CCC(=O)Nc1ccc(C(=O)NNC(=O)c2cccs2)cc1, O=C(CSCc1ccccc1)Nc1ccc(S(=O)(=O)N2CCOCC2)cc1, CC1(C)CC(=O)C2=C(C1)N(c1ccc(F)cc1)C(N)=C(C#N)C2c1cccs1 (stereo unspecified), CCOC(=O)C1CCN(Cc2cnc(Oc3ccc(OC)cc3)s2)CC1, COc1cccc(OC)c1C(=O)NC(=S)N1CCN(c2ccc(C(F)(F)F)cc2[N+](=O)[O-])CC1, CCOC(=O)C1CN(S(=O)(=O)c2cccc(C(F)(F)F)c2)c2cc(CC(=O)OC)ccc2O1 (stereo unspecified), CCOc1ccc(CC(C(N)=O)C(N)=O)cc1CN(C)C, Cc1ccc(C(=O)NNC(=S)NC(=O)c2ccc(Cl)cc2)cc1, C=CCn1c(-c2cccn(Cc3ccccc3)c2=O)n[nH]c1=S, COc1ccc(CCN(C)CCc2ccc(OC)c(OC)c2)cc1OC, CCOC(=O)C1=C(C)NC2=C(C(=O)C(C(=O)OCC)C(c3ccc(OC)cc3)C2)C1c1ccccn1 (stereo unspecified), Cc1ccc(C(=O)c2ccc(CC(=O)O)n2C)cc1, CN1CCN(CCC=C2c3ccccc3Sc3ccc(S(=O)(=O)N(C)C)cc32)CC1

activity, negative = inhibition, inactive:
Nc1nc(-c2cccs2)cs1 -30.1% [at 2.29 µM], CCc1cc2c(nc1CC)CCN(CC/C(C)=N/OCC[C@@H]1C=C[C@H](OC(C)=O)[C@H](COC(C)=O)O1)C2 -15.5% [at 11.4 µM], C/C(CCN1CCCCc2nc(C)c(C)cc21)=N\O[C@@H](C)CN1CCCCc2nc(C)c(C)cc21 -20.9% [at 11.4 µM], O=C(O)CSCCc1ccccc1 -15.5% [at 11.4 µM], CC(=O)[C@@H](C)CCO[C@@]1(C)OCC[C@@H]1C -19.3% [at 11.4 µM], O=S(=O)(O)c1ccc2cc(N=Nc3cc(S(=O)(=O)O)c4cccnc4c3O)ccc2c1 -18.8% [at 2.29 µM], O=C1[C@@H]2[C@H]3[C@H](O)[C@H](O)C/C(=N/OC[C@@H](O)COCc4ccco4)[C@@H]3CC[C@H]2C(=O)N1c1ccc(F)cc1F -10.4% [at 11.4 µM], CCCn1cnc2c(SCC(=O)O)nc(N)nc21 1.5% [at 11.4 µM], CC(O)(P(=O)(O)O)P(=O)(O)O -0.0229% [at 25.6 µM], O=C1C(CCS(=O)c2ccccc2)C(=O)N(c2ccccc2)N1c1ccccc1 (stereo unspecified) -14.7% [at 25.6 µM], CO[C@@H]1CC[C@@]2(C)[C@@H](CC[C@@]3(C)[C@H]2CC=C2[C@H]4CC(C)(C)[C@H](O)[C@@H](OC(C)=O)[C@]4(CO)[C@H](O)C[C@]23C)[C@@]1(C)CO (tested in a mixture with another compound) 3.18% [at 25.6 µM], O=C1C[C@@H](O)[C@@H](O)[C@H]2[C@@H]3C(=O)N(Cc4ccc5c(c4)OCO5)C(=O)[C@@H]3CC[C@H]12 -14.6% [at 11.4 µM] and 4.43% [at 11.4 µM]
